GRIN3A LBD mod: modulates the human NR3A ligand-binding domain | AID 1259313 | NR3A LBD differential scanning fluorimetry, Tm shift; 0% = protein alone, 100% = glycine-bound protein | hit rate 2.5% among 340,000 | Tm shift relative to glycine control, % at 25 µM;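 active means melting temperature shift of at least 10% of the positive control shift, at one fixed dose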
ADAM10 inh: ADAM10 inhibition, QFRET primary screen | O14672 | recombinant ADAM10, EDANS/DABCYL FRET peptide cleavage, 3 h | inhibition, % at 7 µM | hit rate 0.62% among 370,000 | AID 720582;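 active means inhibition above a per-campaign cutoff equal to the mean of compounds falling between control-based bounds plus 3 SD, cut at about 20% in these data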
sPLA2-III inh: Inhibits HGIII-sPLA2 liposome hydrolysis, primary screen; hit rate 0.56% among 370,000; QFRET BODIPY PC-A2 liposome hydrolysis, fluorescence; AID 743126; Q9NZ20; inhibition, % at 12.2 µM;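 active means inhibition above mean plus 3 SD of compounds lying within the high and low control bounds, cut at about 19% in these data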
Target sequence (Q9NZ20 whole entry, looked up): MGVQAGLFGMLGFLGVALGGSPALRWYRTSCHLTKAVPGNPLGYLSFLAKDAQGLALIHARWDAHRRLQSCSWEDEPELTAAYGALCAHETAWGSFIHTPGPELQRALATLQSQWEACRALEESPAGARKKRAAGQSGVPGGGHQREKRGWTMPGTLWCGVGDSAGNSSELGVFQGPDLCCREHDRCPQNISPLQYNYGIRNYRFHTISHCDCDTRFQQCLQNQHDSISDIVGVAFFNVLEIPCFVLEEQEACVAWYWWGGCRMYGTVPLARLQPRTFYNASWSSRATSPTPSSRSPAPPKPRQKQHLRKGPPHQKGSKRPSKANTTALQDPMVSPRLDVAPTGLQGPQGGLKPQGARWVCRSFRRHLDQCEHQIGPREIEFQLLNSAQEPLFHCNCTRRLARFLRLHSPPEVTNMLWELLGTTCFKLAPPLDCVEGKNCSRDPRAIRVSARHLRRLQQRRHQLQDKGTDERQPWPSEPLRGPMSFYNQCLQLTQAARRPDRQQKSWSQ
FAS TE block: FAS thioesterase (human) inhibition. hit rate 0.67% among 360,000. recombinant FAS-TE, OMFH fluorogenic substrate, fluorescence endpoint. AID 602261. inhibition, % at 15 µM. P49327;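 active means compounds whose normalised, plate-corrected inhibition of enzyme fluorescence in the single-dose primary screen is 50% or more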
ADAM17 inh: ADAM17 inhibition, QFRET primary screen. hit rate 0.83% among 370,000. recombinant ADAM17, EDANS/DABCYL FRET peptide cleavage. P78536. AID 720648. inhibition, % at 6.95 µM;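 active means inhibition above the mean of compounds lying between control limits plus 3 SD, set per campaign, cut at about 8.5% in these data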
sPLA2 confirm: human GIII-sPLA2 inhibition, confirmation; shares compounds with sPLA2-III inh; recombinant hGIII-sPLA2, BODIPY PC-A2 QFRET fluorescence; inhibition, % at 12.2 µM; hit rate 34% among 2,000;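 active means mean inhibition across triplicates above the hit cutoff set in the earlier primary screen, cut at about 19% in these data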
535nm interf: optically interferes with 535nm fluorescence in sPLA2 counter-screen | shares compounds with sPLA2-III inh | BODIPY FL product fluorescence interference, QFRET | inhibition, % at 12.2 µM | hit rate 8.5% among 2,000 | AID 743282;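 active means average inhibition above the solvent-only control mean plus 3 SD, cut at about 6% in these data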
535nm interf DR: counter-screen for HGIII-sPLA2 inhibitors: 535nm fluorescence interference, dose response; shares compounds with sPLA2-III inh; 240 tested, under 10 active; IC50, µM; AID 743455; BODIPY FL product fluorescence interference, cell-free;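 active means IC50 at or below 10 µM; inactive means IC50 above 10 µM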
A number is an active result; n = inactive; x = not tested or not shown; ! = repeats disagree. In the library only some 4.3% were active in any assay of this set; here they are far more common.

SMILES	GRIN3A LBD mod	ADAM10 inh	sPLA2-III inh	FAS TE block	ADAM17 inh	sPLA2 confirm	535nm interf	others
CCOc1ccc2[nH]c3c(NCCN(CC)CC)ncnc3c2c1	n	n	20	n	n	n	n
Cc1ccc(C)c(N2CCN(CC3CCCCC3)CC2)c1	n	n	20.9	n	n	n	n
COc1ccc2c(c1)OC[C@H]1[C@H]2N2C(=O)c3cc(OC)c(OC)cc3NC(=O)[C@@]2(C)[C@H]1c1ccccc1	n	n	31	91	n	n	n
O=[N+]([O-])c1ccc(C=NNc2ccc(S(=O)(=O)O)cc2)cc1	n	n	n	n	n	x	x
C=CCSc1nc2c(c(=O)[nH]c(=O)n2C)n1C/C=C(/C)Cl	n	n	n	n	n	x	x
CC1(C)OC(=O)C2=C(CC(CCc3ccccc3)OC2CCc2ccccc2)O1 (configuration not stated)	x	n	n	x	n	x	x
O=C(Nc1cccc2ccccc12)c1ccccc1NS(=O)(=O)c1cccc2cccnc12	n	n	n	n	n	x	x
O=C(Nc1nc2ccccc2[nH]1)c1ccc(F)c(S(=O)(=O)N2CCOCC2)c1	n	n	21	n	n	n	n
C/C(=N\NC(=O)c1c[nH]c2ccccc12)c1ccccn1	n	n	n	n	n	x	x
CN(C)c1ccc(C=c2c3ccccc3n3c2cc(-c2ccccc2)[n+]3C)cc1	n	n	30.6	n	n	55.9	n	535nm interf DR=n
CC12CC3(C)CC(C)(C1)CC(C(=O)NC(=S)N1CCOCC1)(C2)C3	n	n	20.1	n	n	22.9	n
C=CCN1C=C/C(=C\C=C(C#N)C#N)c2ccccc21	n	n	28	n	n	48	13
Cc1c(Cl)c(C(=O)NNC(=S)Nc2ccc(F)cc2)nn1C	n	n	33.7	n	n	40.6	n	535nm interf DR=n
Fc1ccc(NC(=S)Nc2nccs2)cc1	n	n	23	n	n	28	n	535nm interf DR=n
Nn1c(SCC(=O)Nc2nccs2)nnc1-c1cc(-c2ccc(Cl)cc2)n[nH]1	x	n	n	x	n	x	x
COCCCNC(=O)C[C@H]1C[C@@]2(C(=O)OC)C(=C[C@H](C(C)C)O[C@@H]2C2CC2)N(CCC2=CCCCC2)C1=O	x	n	n	x	n	x	x
O=C(CSc1nc2ccccc2c(=O)[nH]1)NC1CCCCC1	x	n	n	x	n	x	x
CC[n+]1ccc(/C=C/c2ccc(N(C)C)cc2)c2ccccc21	n	n	24	n	n	46	n	535nm interf DR=n
O=[N+]([O-])c1ccc(NNS(=O)(=O)c2cc(Cl)ccc2Cl)nc1	n	n	23	n	n	48	72
COc1ccc2c(c1)CCCN2C(=O)C1CCCN(S(=O)(=O)c2ccccc2)C1 (configuration not stated)	x	n	n	x	n	x	x
Cc1ccc(-c2c(NC(=O)c3ccccc3)nc3ncccn23)cc1	x	n	n	x	n	x	x
COC(=O)C1=C(C)N(Cc2ccccc2C(F)(F)F)C(=NCc2ccc3c(c2)OCO3)NC1c1ccccc1 (configuration not stated)	x	n	n	x	n	x	x
Cc1ccc(/C=N/n2c(-c3cccnc3)n[nH]c2=S)s1	n	n	28.0	n	n	19.3	n
CCOC(=O)c1cc(C#N)c(SCC(=O)c2cc(C#N)c(SC)nc2C)nc1C	n	n	20	n	n	n	n
O=C(Nc1ccc(F)cc1)OCc1cn(Cc2cccc(Cl)c2)nn1	x	n	n	x	n	x	x
SMILES	GRIN3A LBD mod	ADAM10 inh	sPLA2-III inh	FAS TE block	ADAM17 inh	sPLA2 confirm	535nm interf	others
COC(=O)[C@]12C[C@H](CC(=O)N3CCSCC3)C(=O)N(Cc3ccco3)C1=C[C@H](COCc1ccccc1)O[C@@H]2C	x	n	n	x	n	x	x
O=C(Nc1ccc(Cl)cc1)O[C@@H]1CC[C@@]23CCCN2C(=O)CCC[C@H]3C1	x	n	n	x	n	x	x
Cc1nn(C)c(C(=O)NNC(=S)NC2CCCCC2)c1Br	n	n	22.7	n	n	21.7	n
COc1ccc2cc(C(=O)CS(=O)(=O)c3ccc(Cl)cc3)c(=O)oc2c1	x	n	n	x	n	x	x
O=C(NCCS(=O)(=O)N1CCN(c2ccccc2F)CC1)c1ccco1	n	n	n	n	n	x	x
C[C@H](CCC(=O)O)[C@H]1CC[C@H]2[C@@H]3CC[C@@H]4C[C@H](O)CC[C@]4(C)[C@H]3C[C@H](O)[C@]12C	n	n	n	n	n	x	x
CC(=O)Nc1ccc(C(=O)Nc2ccc(S(=O)(=O)N3CCCC3)cc2)cc1	n	n	n	n	n	x	x
OC(c1ccc(Cl)c(Cl)c1)c1ncc(-c2ccc(Cl)cc2)[nH]1 (configuration not stated)	x	n	n	n	n	x	x
C#CC1(O)C2C=C(OC)C(=O)C1C(c1ccccc1)C2C (configuration not stated)	x	n	n	x	n	x	x
O=C1NC(=S)N/C1=C\c1cccc([N+](=O)[O-])c1	n	n	20	n	n	n	n
COc1cc(N(C)C)ccc1C=c1c2ccccc2n2c1cc(-c1ccccc1)[n+]2C	n	n	44.5	n	n	52.3	n	535nm interf DR=n
O=C1N/C(=N\N=C\c2cccs2)SC1Cc1cccc(Cl)c1Cl (configuration not stated)	n	n	20	n	n	n	n
CC12C(=O)N(NC(=O)c3ccncc3)C(=O)C1C1C=CC2C1 (configuration not stated)	n	n	20.9	n	n	n	n
Cc1ccc(C)c(N2CCN(C(=O)CCCN3C(=S)NC(C)(C)CC3C)CC2)c1 (configuration not stated)	n	n	22	n	n	21	n
COC(=O)[C@H](N[C@H](/C=C/c1ccccc1)[C@@H](O)Cc1ccccc1)c1ccccc1	x	n	n	x	n	x	x
COc1ccc(S(=O)(=O)N2CCN(C(=O)CSc3nc4ccccc4nc3N3CCCCC3)CC2)cc1	x	n	n	x	n	x	x
CSc1nnc(-c2cc(C)on2)n1-c1ccccc1	n	n	20.1	n	n	n	n
Cc1ccc(NC(=O)C2CCCN2S(=O)(=O)c2cccnc2)cc1C (configuration not stated)	x	n	n	x	n	x	x
Cc1cc(C(=O)O[C@H]2CCC[C@]3(C(=O)N(Cc4ccccc4)c4ccccc43)[C@H]2NC(=O)CCc2ccccc2)no1	x	n	n	x	n	x	x
Cc1ccccc1/C=N/n1c(-c2cc(-c3ccccc3)n[nH]2)n[nH]c1=S	n	n	26	n	n	n	n
COc1ccc2c(c1)C(=O)C(=O)N2CC1COc2ccccc2O1 (configuration not stated)	n	n	20	n	n	25	n
CCCC/C=C1/[C@@H](c2ccc(Cl)cc2)N(Cc2ccc3c(c2)OCO3)C2=N[C@@H](c3ccccc3)CC(=O)N21	x	n	n	x	n	x	x
O=C(C1CCN(c2ncnc3c2sc2cccc(F)c23)CC1)N1CCN(Cc2ccc(F)cc2)CC1	x	n	n	x	n	x	x
CN(C)S(=O)(=O)c1ccc(Cl)c(C(=O)NCCNC(=O)c2cc(S(=O)(=O)N(C)C)ccc2Cl)c1	n	n	21	n	n	n	n
COc1ccc(-c2csc(Nc3cc(C)ccn3)n2)cc1C	n	n	n	n	n	x	x
